PubChem BioAssay (Tox21)
Records with an inconclusive call do not appear. Entries that show only a call come without a potency. The source made the active and inactive calls. The call rests on the fitted dose curve; in most records, active means well fitted cell-killing curve with a large enough effect in the repeat runs; inconclusive means weak or mixed curves; inactive means no such curve, though single readings can be large or run the other way.

Test: qHTS assay to identify small molecule agonists of the peroxisome proliferator-activated receptor delta (PPARd) signaling pathway - cell viability counter screen (AID 743211); further: nearly all actives have a fitted effect of over 55% in size
Conditions: PPARd-bla HEK293H viability, CellTiter-Glo luminescence, 17 h; series mostly up to 62.6 µM
Excerpt: U.S. Tox21 Program National Center for Advancing Translational Sciences [NCATS] NIH Chemical Genomics Center [NCGC] U.S. Environmental Protection Agency [EPA] National Institutes of Environmental Health Sciences [NIEHS] National Toxicology Program [NTP] U.S. Food and Drug Administration [FDA] Tox21 Assay Overview: The peroxisome proliferator-activated receptors (PPARs) are lipid-activated transcription factors of the nuclear receptor superfamily with three distinct subtypes namely PPAR alpha, PPAR delta (PPARd) and PPAR gamma. All these subtypes heterodimerizes with Retinoid X receptor (RXR) and have different physiological functions. […] To identify the compounds that activate PPAR-delta signaling, GeneBLAzer PPAR delta UAS-bla HEK293H cell line (Invitrogen, Carlsbad, CA, USA) containing a beta-lactamase reporter gene under the control of an Upstream Activator Sequence (UAS) was used to screen the Tox21 compound library. The cytotoxicity of the Tox21 compound library against the PPARd-bla cell line was tested in parallel by measuring the cell viability using CellTiter-Glo assay (Promega, Madison, WI) in the same wells.
Tox21 Assay Protocol Summary: PPARd-bla cells were dispensed at 3000 cells/6uL/well in 1536-well black wall/clear bottom plates using a Multidrop Combi (Thermo Fisher Scientific, Waltham, MA) dispenser. After the assay plates were incubated at 37 C and 5% CO2 for 5 h, 23 nL of compounds dissolved in DMSO, positive controls or DMSO only was transferred to the assay plate by a Pintool station (Kalypsys, San Diego, CA). The assay plates were incubated at 37C for 17 h. After 1 uL of LiveBLAzerTM B/G FRET substrate was added using a Bioraptr Flying Reagent Dispenser (FRD) workstation (Beckman Coulter, Indianapolis, IN, USA), the plates were incubated at room temperature for 2 h, and fluorescence intensity was measured by an Envision plate reader (PerkinElmer, Shelton, CT). For cell viability readout that measures cytotoxicity, 3 ul/well of CellTiter-Glo reagent was added into the assay plates using a Bioraptr FRD. After 30 min incubation at room temperature, the luminescence intensity in the plates was measured using a ViewLux plate reader (PerkinElmer).

**Q.** With `COCCCOCCCOC` as the compound, how does the Potency read?
**A.** inactive

**Q.** With `COC(=O)CC(C)=O` as the compound, how does the Potency read?
**A.** inactive

**Q.** With `CCOC(=O)C(=O)OCC` as the compound, how does the Potency read?
**A.** inactive

**Q.** With `CC(C)CNCC(C)C` as the compound, how does the Potency read?
**A.** inactive

**Q.** Which Potency does the source give for `FC(F)OC(Cl)C(F)(F)F` (stereo not given) here?
**A.** inactive

**Q.** Which Potency does the source give for `CC(C)NCCCC1(C(N)=O)c2ccccc2-c2ccccc21` here?
**A.** inactive

**Q.** Which Potency does the source give for `OCCOc1ccc(OCCO)cc1` here?
**A.** inactive

**Q.** For `CC(C)NCC(O)c1ccc(NS(C)(=O)=O)cc1` (stereo not given), which Potency is on record?
**A.** inactive

**Q.** Which Potency does the source give for `C[N+](C)(C)CCCCCC[N+](C)(C)C` here?
**A.** inactive

**Q.** For `C=C1CC[C@H]2C[C@@H]1C2(C)C`, which Potency is on record?
**A.** inactive

**Q.** Which Potency does the source give for `Cc1cnc(NS(=O)(=O)c2ccc(N)cc2)nc1` here?
**A.** inactive

**Q.** With `COC(=O)NN` as the compound, how does the Potency read?
**A.** inactive

**Q.** Which Potency does the source give for `O=C(CCCN1CCN(c2ccccn2)CC1)c1ccc(F)cc1` here?
**A.** inactive

**Q.** For `CCCC(=O)O[C@]1(C(=O)CO)CC[C@H]2[C@@H]3CCC4=CC(=O)CC[C@]4(C)[C@H]3[C@@H](O)C[C@@]21C`, which Potency is on record?
**A.** inactive

**Q.** Which Potency does the source give for `CC1(C)C(O)C(C)(C)C1O` (stereo not given) here?
**A.** inactive

**Q.** For `CCn1nc(C(=O)O)c(=O)c2cc3c(cc21)OCO3`, which Potency is on record?
**A.** inactive

**Q.** Which activity change, negative = cytotoxicity does the source give for `O=C(O)CN(CCOCCOCCN(CC(=O)O)CC(=O)O)CC(=O)O` here?
**A.** 8.22% [at 0.55 µM] (inactive)

**Q.** For `COC(=O)c1c(Cl)c(Cl)c(C(=O)OC)c(Cl)c1Cl`, which Potency is on record?
**A.** inactive

**Q.** With `O=[N+]([O-])c1ccc(F)cc1F` as the compound, how does the Potency read?
**A.** inactive

**Q.** With `COC(=O)c1cc(C(=O)OC)cc(S(=O)(=O)O)c1` as the compound, how does the Potency read?
**A.** inactive

**Q.** Which Potency does the source give for `COC(=O)[C@@H](N)Cc1ccc(O)c(O)c1` here?
**A.** inactive

**Q.** With `CC(NC(CCc1ccccc1)C(=O)O)C(=O)N1C(=O)N(C)CC1C(=O)O` (stereo not given) as the compound, how does the Potency read?
**A.** inactive

**Q.** With `CC(C(=O)O)c1ccc(CC2CCCC2=O)cc1` (stereo not given) as the compound, how does the Potency read?
**A.** inactive

**Q.** Which Potency does the source give for `O=S(O)CO` here?
**A.** inactive

**Q.** With `C[C@H](NC(CCc1ccccc1)C(=O)O)C(=O)N1CCC[C@H]1C(=O)O` (stereo not given in full) as the compound, how does the Potency read?
**A.** inactive

**Q.** Which Potency does the source give for `CCCCCCCCCCCC` here?
**A.** inactive

**Q.** For `CCOC(C)(C)C`, which Potency is on record?
**A.** inactive

**Q.** Which Potency does the source give for `CCCCCCCCCCCCCCCCC` here?
**A.** inactive

**Q.** For `CCOC(=O)Nc1ccc(NCc2ccc(F)cc2)nc1N`, which Potency is on record?
**A.** inactive

**Q.** For `CCc1ccc(O)c(OC)c1`, which Potency is on record?
**A.** inactive

**Q.** With `NC(=O)c1ccc(N)cc1` as the compound, how does the Potency read?
**A.** inactive

**Q.** Which Potency does the source give for `CCOC(=O)CC(C)=O` here?
**A.** inactive

**Q.** Which Potency does the source give for `O=C1CCCCCCCCCCCN1` here?
**A.** inactive

**Q.** For `CCOC(=O)c1cccc(N)c1`, which Potency is on record?
**A.** inactive

**Q.** With `CCO[Si](CCC1CCC2OC2C1)(OCC)OCC` (stereo not given) as the compound, how does the Potency read?
**A.** inactive

**Q.** With `CC(=O)Nc1ccc(S(N)(=O)=O)cc1` as the compound, how does the Potency read?
**A.** inactive

**Q.** With `Cc1c(NC(C)C)c(=O)n(-c2ccccc2)n1C` as the compound, how does the Potency read?
**A.** inactive

**Q.** For `NC(CSCC(=O)O)C(=O)O` (stereo not given), which Potency is on record?
**A.** inactive

**Q.** Which Potency does the source give for `O=C(O)CCCc1ccccc1` here?
**A.** inactive

**Q.** With `CN1N=C(C(N)=O)CCC1=O` as the compound, how does the Potency read?
**A.** inactive
